The results in this text go back to the supplement of paper PMC7411640.

Molecules are shown by their SMILES. Counter-ions that a name gives are not always drawn.

This assay has as its system MDA-MB-468. The assay can be described thus: phospho-S6 immunofluorescence (DAPI-normalised), per-plate z-score; higher = higher phospho-S6 signal (less pathway suppression). The conditions noted are these: co-treatment: lapatinib 1 uM; 24 h. The protocol: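 GPCR-targeted compound library (MedChemExpress HY-L006) tested on MDA-MB-468 PTEN-null TNBC cells in 384-well plates at 0.1, 1 or 10 uM, combined with vehicle, GDC0941 450 nM or lapatinib 1 uM, for 24 h. Phospho-S6 (S240/244) immunofluorescence normalised to DAPI and expressed as a per-plate z-score; values are the mean of biological triplicates.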
In the case of `C[C@H]1CNCCc2ccc(Cl)cc21` [Lorcaserin (Hydrochloride)] (compound 10 µM), the “phospho-S6 immunofluorescence (z-score)” value is -0.25.
Next, `Cc1c(C(=O)c2cccc3ccccc23)c2cccc3c2n1[C@H](CN1CCOCC1)CO3` [WIN 55,212-2 (Mesylate)] (compound 10 µM): -0.84.
Next, `CN1CCC2=C(C1)c1ccccc1Cc1ccccc12` [Setiptiline] (compound 10 µM): -1.52; `O=C1CCC[C@@H]2[C@H]3CCCN4CCC[C@@H](CN12)[C@@H]34` [Matrine] (compound 10 µM): -0.53.
Next, `O=C1CC[C@@]2(O)[C@H]3Cc4ccc(O)c5c4[C@@]2(CCN3CC2CC2)[C@H]1O5` [Naltrexone (Hydrochloride)] (compound 10 µM): 0.25; `CN1C(=O)COc2c(C(=O)NC3CN4CCC3CC4)cc(Cl)cc21` (stereo not given) [Azasetron (hydrochloride)] (compound 10 µM): 0.2.
With `O=c1[nH]c2ccccc2n1CCCN1CCC(n2c(=O)[nH]c3cc(Cl)ccc32)CC1` [Domperidone] (compound 10 µM), the “phospho-S6 immunofluorescence (z-score)” value worked out at 0.25.
For `CN1CCC(C(=O)c2cccc(NC(=O)c3c(F)cc(F)cc3F)n2)CC1` [Lasmiditan (hydrochloride)] (compound 10 µM) the value was -3.95; for `Oc1ccc2c3c1O[C@H]1c4[nH]c5ccccc5c4C[C@@]4(O)[C@@H](C2)N(CC2CC2)CC[C@]314` [Naltrindole (hydrochloride)] (compound 10 µM), -5.41.
For `CO[C@]12C[C@@H](COC(=O)c3cncc(Br)c3)CN(C)[C@@H]1Cc1cn(C)c3cccc2c13` [Nicergoline] (compound 10 µM) the value was -0.56.
